Screening data (PubChem BioAssay)
LmPK inhibitor: LmPK (Leishmania mexicana) enzyme inhibition | Q27686 | purified LmPK, Kinase-Glo ATP luminescence, 1 h | Potency, µM (highest dose often 57.5 µM), for inactives: at the top dose activity change, negative = inhibition, most hits filed as inhibitors | 290,000 tested, 0.37% active | AID 1721; also: potency is read from the fitted curve at half-maximal effect; % is scaled to controls: 0 for no effect and ±100 for the full control effect
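Kinase-Glo luminescence read after 1 h RT reaction of 0.1 nM LmPK with 0.5 mM PEP and 0.1 mM ADP. Activity scaled between uninhibited and enzyme-free controls.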
TbPYK inhibitor: blocks Trypanosoma brucei pyruvate kinase; Potency, µM (top dose mostly 76.8 µM), without a hit: top-dose activity, negative = inhibition, hits mostly inhibitors; Q57TT1; TbPYK enzyme, Kinase-Glo Plus ATP luminescence, 45 min; AID 624173; 410,000 tested, 0.12% active; also: potency is read from the fitted curve at half-maximal effect; % is scaled to controls: 0 for no effect and ±100 for the full control effect; nearly all actives have a fitted effect of over 50% in size
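ADP (130 uM final) triggers the TbPYK reaction after compound addition; incubation is 45 min at room temperature. Kinase-Glo Plus is then added and luminescence imaged. Normalized data are fitted to concentration-effect curves.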
Giardia FBPA inh: inhibitors of Giardia lamblia fructose-1,6-bisphosphate aldolase; A8B2U2; purified Giardia FBPA; Potency, µM (titrated, usually from 59.6 µM), without a hit: at the top dose activity, negative = inhibition, usual class: inhibitors; 290,000 tested, 0.71% active; AID 2451; also: potency is read from the fitted curve at half-maximal effect; % is scaled to controls: 0 for no effect and ±100 for the full control effect; nearly all actives have a fitted effect of over 55% in size
Target sequence (A8B2U2 whole entry, looked up): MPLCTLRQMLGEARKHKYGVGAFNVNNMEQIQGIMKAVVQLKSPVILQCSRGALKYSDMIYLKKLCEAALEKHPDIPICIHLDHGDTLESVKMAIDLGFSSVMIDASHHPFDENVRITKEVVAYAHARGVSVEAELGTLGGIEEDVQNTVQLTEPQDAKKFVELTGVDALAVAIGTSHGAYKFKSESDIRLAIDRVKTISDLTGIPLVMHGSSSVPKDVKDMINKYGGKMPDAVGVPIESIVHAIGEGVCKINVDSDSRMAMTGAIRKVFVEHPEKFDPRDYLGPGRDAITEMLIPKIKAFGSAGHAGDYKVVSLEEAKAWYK
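Giardia FBPA (40 nM reagent) was preincubated 10 min at RT with compound (up to 57.5 uM final), then substrate plus GAPDH/TPI/NAD/arsenate coupling system with diaphorase/resazurin was added; resorufin fluorescence (525/598 nm) was read after 20 min.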
CHX counter: counter-screen for Shiga toxin inhibitors: cycloheximide protein synthesis inhibition; cell reporter, cycloheximide protein synthesis inhibition counterscreen; AID 2314; max response, %; 300,000 tested, 12% active; in the data active = max response mostly above about 13%, no sharp cut-off; inactive = mostly below about 14%; also: read at 38.3 µM for the half of the compounds with a filed dose; 0% is about no effect
Sm TGR block: blocks Schistosoma mansoni thioredoxin glutathione reductase. Q962Y6. purified TGR, DTNB reduction, TNB absorbance 405 nm. Potency, µM (top dose mostly 114 µM), for the others: at the top dose activity change, negative = inhibition, most hits filed as inhibitors. 360,000 tested, 3% active. AID 485364; also: potency is read from the fitted curve at half-maximal effect; % is scaled to controls: 0 for no effect and ±100 for the full control effect; nearly all actives have a fitted effect of over 60% in size
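Kinetic colorimetric format: TGR-catalysed, NADPH-driven DTNB reduction monitored via TNB absorbance. Enzyme dispensed at 20 nM; compound exposure 15 min at room temperature before reaction start.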
Shiga inhibitor: inhibitors of Shiga toxin in Vero cells; inhibition, % at 38.7 µM; 290,000 tested, 9.2% active; Vero cells, Shiga toxin protein synthesis inhibition reporter; in the data active = inhibition mostly above about 28%, no sharp cut-off; inactive = mostly below about 43%; also: 0% is about no effect
* hit, by the source's call; ! = a repeat was not active; [ ] = another dose, or the depositor's remark. This is one part of a sample in which hits are shown more often than they occur. Unless noted, calls follow the shape of the dose curve; as a rule, active = well fitted curve in the direction sought with a large enough effect; inconclusive = small, poorly fitted or top-dose-only effect, or another doubt; inactive = no such curve, though single readings can be large; an effect the other way counts as inactive or inconclusive.

How did N#Cc1c(NC(=O)C2CC(c3c(F)cccc3Cl)=NO2)sc2c1CCC2 (configuration not stated) do in these assays?
LmPK inhibitor: -2.6%; TbPYK inhibitor: 2.1%; Giardia FBPA inh: 4.8%; CHX counter: 23.4*; Sm TGR block: -8.9%; Shiga inhibitor: 35.6*

What do the screens show for `Cc1ccc(S(=O)(=O)N2CN(Cc3ccco3)c3nc4ccccc4nc32)cc1`?
LmPK inhibitor: 2.3%; TbPYK inhibitor: -4.0%; Giardia FBPA inh: -13.9%; CHX counter: -2.1; Sm TGR block: 22.4µM*; Shiga inhibitor: 4.7

Results for COc1cc(/C=c2\sc3n(c2=O)C(c2ccccc2)C(c2ccccc2)=NN=3)ccc1O (configuration not stated) ?
LmPK inhibitor: -5.7%; TbPYK inhibitor: -0.3%; Giardia FBPA inh: -15.2%; CHX counter: -3.6; Sm TGR block: -2.5%; Shiga inhibitor: -22.1

How did Cc1ccc(NC(=O)NNS(=O)(=O)c2ccc(Br)cc2)cc1 do in these assays?
LmPK inhibitor: 0.2%; TbPYK inhibitor: -3.4%; Giardia FBPA inh: 2.1%; CHX counter: -1.5; Sm TGR block: -16.3%; Shiga inhibitor: 13.3

What do the screens show for `COc1ccc(C(=O)CSc2nnc(-c3cccnc3)n2Cc2ccco2)cc1`?
LmPK inhibitor: 3.5%; TbPYK inhibitor: -11.2%; Giardia FBPA inh: 3.4%; CHX counter: -1.5; Sm TGR block: 56.2µM*; Shiga inhibitor: -5.5

How did COc1ccc(N2CCN(C(=O)c3nn(-c4ccc(C)cc4)c(=O)n(C)c3=O)CC2)cc1 do in these assays?
TbPYK inhibitor: -3.3%; Sm TGR block: -17.6%

How did CC(=O)NC(=S)Nc1ccccc1F do in these assays?
LmPK inhibitor: 0.7%; TbPYK inhibitor: 0.1%; Giardia FBPA inh: 0.8%; CHX counter: 4.5; Sm TGR block: 18.3%; Shiga inhibitor: 18.5

What do the screens show for `O=C(N/N=C/c1ccccc1Cl)c1cccc(F)c1`?
LmPK inhibitor: inconclusive; TbPYK inhibitor: -12.2%; Giardia FBPA inh: -1.6%; CHX counter: 77.8*; Sm TGR block: 11.8%; Shiga inhibitor: 96.7*

What do the screens show for `O=c1oc2ccccc2n1CSC1=NCCS1`?
LmPK inhibitor: -0.4%; TbPYK inhibitor: -0.7%; Giardia FBPA inh: 0.9%; CHX counter: 19.4*; Sm TGR block: -12.1%; Shiga inhibitor: 55.0

What do the screens show for `COc1ccccc1NC(=O)Nc1nnc(-c2ccco2)s1`?
LmPK inhibitor: -0.1%; CHX counter: -0.3; Sm TGR block: -2.7%; Shiga inhibitor: 17.5

How did O=C(O)C(Cc1ccccc1[N+](=O)[O-])N1C(=O)c2ccccc2C1=O (configuration not stated) do in these assays?
TbPYK inhibitor: -2.6%

What do the screens show for `O=C(O)c1ccc(NC(=S)NCc2ccccc2)cc1`?
LmPK inhibitor: -0.1%; TbPYK inhibitor: -2.8%; Giardia FBPA inh: inconclusive; CHX counter: -1.7; Sm TGR block: -20.3%; Shiga inhibitor: 12.0

How did COc1ccc(C(=O)N=c2sc3c(C)ccc(OC)c3n2C)cc1 do in these assays?
LmPK inhibitor: -7.4%; TbPYK inhibitor: -13.5%; Giardia FBPA inh: -6.0%; CHX counter: 37.1*; Sm TGR block: -2.9%; Shiga inhibitor: 66.0*

Results for CN=Cc1cc(-c2ccccc2)sc1O ?
LmPK inhibitor: 3.9%; TbPYK inhibitor: 0.0%; Giardia FBPA inh: 1.5%; CHX counter: 40.0*; Sm TGR block: -15.4%; Shiga inhibitor: 40.4*

Results for NC(=O)CC1C(=O)N(c2ccccc2)C(=S)N1NC(=O)c1ccccc1 (configuration not stated) ?
LmPK inhibitor: -7.6%; TbPYK inhibitor: -1.5%; Giardia FBPA inh: inconclusive; CHX counter: 26.6*; Sm TGR block: -0.7%; Shiga inhibitor: 32.4

How did COc1ccc(OC)c(NC(=O)C2CCN(S(=O)(=O)c3ccc4c(c3)CCCC(=O)N4)CC2)c1 do in these assays?
TbPYK inhibitor: 4.9%; Sm TGR block: 4.9%

How did Cc1ccc(-c2cn3ccc(C)cc3n2)cc1 do in these assays?
TbPYK inhibitor: -7.9%; Sm TGR block: -2.2%

Results for CCN(CC(=O)Nc1ccc(NC(C)=O)cc1)C(=O)c1ccc(N2CCC(C)CC2)c([N+](=O)[O-])c1 ?
TbPYK inhibitor: 3.3%; Sm TGR block: 5.3%

What do the screens show for `COc1ccc(-c2csc(N(C)C(=O)c3cccs3)n2)cc1`?
LmPK inhibitor: 8.0%; TbPYK inhibitor: 3.3%; Giardia FBPA inh: -2.5%; CHX counter: 22.5*; Sm TGR block: 4.0%; Shiga inhibitor: 32.5*

Results for COC(=O)c1sc2nc(C)nc(SCC(=O)C(C)(C)C)c2c1C ?
LmPK inhibitor: 2.6%; TbPYK inhibitor: 6.1%; Giardia FBPA inh: -1.6%; CHX counter: 37.6*; Sm TGR block: 3.8%; Shiga inhibitor: 52.4

What do the screens show for `CC(/C=N\NC(=O)c1cc(C)oc1C)=C\c1ccccc1`?
LmPK inhibitor: -8.8%; TbPYK inhibitor: 0.3%; Giardia FBPA inh: -0.2%; CHX counter: 21.9*; Sm TGR block: -13.2%; Shiga inhibitor: 18.6

How did CC(=O)c1ccc(C(=O)N2CCCC(CNC(=O)c3ccccc3Cl)C2)cc1 (configuration not stated) do in these assays?
LmPK inhibitor: -0.5%; TbPYK inhibitor: 0.2%; Giardia FBPA inh: 4.6%; CHX counter: 15.5*; Sm TGR block: 3.9%; Shiga inhibitor: 19.1

What do the screens show for `Cc1ccc(C(Nc2ccccn2)c2ccc3cccnc3c2O)cc1` (configuration not stated)?
TbPYK inhibitor: 35.3%; Sm TGR block: 1µM*

What do the screens show for `CCOc1ccc(-c2cc(CCCC(=O)NCCC(C)C)no2)cc1`?
LmPK inhibitor: -2.5%[11.5 µM]; TbPYK inhibitor: 0.5%; Giardia FBPA inh: 10.0%; CHX counter: 24.8*; Sm TGR block: 11.8%; Shiga inhibitor: 134.1*

How did CCc1ccc2nc(NC(=O)c3ccc(N4C(=O)CCC4=O)cc3)sc2c1 do in these assays?
LmPK inhibitor: -0.6%; TbPYK inhibitor: 4.0%; Giardia FBPA inh: 4.3%; CHX counter: 22.0*; Sm TGR block: 2.3%; Shiga inhibitor: 38.3*

How did CC1CN(C(C)C(=O)NNC(=O)c2ccc(F)cc2)CC(C)O1 (configuration not stated) do in these assays?
TbPYK inhibitor: -3.8%

How did O=C(c1ccco1)N1CCN(Cc2ccc(F)cc2)CC1 do in these assays?
LmPK inhibitor: 1.5%; TbPYK inhibitor: 32.7%; Giardia FBPA inh: inconclusive; CHX counter: -1.0; Sm TGR block: 4.6%; Shiga inhibitor: -6.2

What do the screens show for `COc1cc(C(=O)N/N=C/c2ccc(OC(=O)c3ccccc3Cl)cc2)ccc1O`?
LmPK inhibitor: -1.0%; TbPYK inhibitor: 2.7%; Giardia FBPA inh: 1.6%; CHX counter: 26.1*; Sm TGR block: -21.3%; Shiga inhibitor: 21.6

What do the screens show for `CCc1cccc(-n2c(=O)c3cccnc3n2CC(=O)Nc2ccc(F)c(C)c2)c1`?
TbPYK inhibitor: 1.5%; Sm TGR block: 5.2%

Results for Cc1cccc(N2CCN(C(=O)CCS(=O)(=O)c3ccc4c(c3)CC(=O)N4C)CC2C)c1 (configuration not stated) ?
TbPYK inhibitor: 4.6%; Sm TGR block: 12.6µM*
